# Out of some 290,000 compounds screened, about 1,500 (0.52%) were called active. Cut-off read from the data, not from the text of the source: active = inhibition above about 50%; inactive = the rest. What follows is part of a selection rich in actives, with near analogues and random picks from the rest.
# Target: Dual specificity protein phosphatase 3 (Homo sapiens) (UniProt P51452)
# Assay: inhibition of human DUSP3 activity – biochemical, absorbance, uHTS, primary screen (AID 1654)
# [1] = recombinant VHR phosphatase, pNPP absorbance, at 13.3 µM, stronger effect = higher value
# Sequence of Dual specificity protein phosphatase 3 (Homo sapiens) (P51452 whole entry, looked up): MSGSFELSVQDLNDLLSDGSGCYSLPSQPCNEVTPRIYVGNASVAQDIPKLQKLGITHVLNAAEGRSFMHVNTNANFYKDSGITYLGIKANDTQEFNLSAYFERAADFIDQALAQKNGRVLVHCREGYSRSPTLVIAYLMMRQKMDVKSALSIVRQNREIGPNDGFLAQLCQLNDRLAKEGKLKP
structure (smiles),measurement,setting,value
O=C1C(Cl)=C(N2CCOCC2)C(=O)N1c1ccccc1,inhibition,[1],29.6% (inactive)
Cc1cc(C)nc(NNC2=CC(=O)CC(C)(C)C2)n1,inhibition,[1],51.3% (active)
COc1ccc(OC)c(NC(=O)C2CCCN2S(=O)(=O)c2cccc3nsnc23)c1 (configuration not stated),inhibition,[1],19% (inactive)
Cc1cccc(N2CCN(C(C)C(=O)N3CCc4ccccc43)CC2)c1C (configuration not stated),inhibition,[1],52.9% (active)
Cc1ccc(S(=O)(=O)NCC2CCC(C(=O)N3CCOCC3)CC2)cc1 (configuration not stated),inhibition,[1],52% (active)
CCn1cc(S(=O)(=O)c2cccc(C)c2)c(=O)c2cc(F)c(N3CCN(C)CC3)cc21,inhibition,[1],5.7% (inactive)
CCOc1ccc(CC(=O)NC2CCN(Cc3ccccc3)CC2)cc1,inhibition,[1],51% (active)
CCOC(=O)c1cc(S(=O)(=O)NCCc2ccc(OC)c(OC)c2)cn1C,inhibition,[1],55.6% (active)
COc1ccc2oc(=O)cc(-c3cc4ccccc4o3)c2c1,inhibition,[1],52.7% (active)
O=S(=O)(NC1CCCCC1N1CCCCC1)c1ccc(Cl)cc1 (configuration not stated),inhibition,[1],52% (active)
O=C(Nc1ccc(S(=O)(=O)Nc2ccccn2)cc1)c1ccccc1,inhibition,[1],5.4% (inactive)
CCc1ccc(OCC(=O)OC(C)C(=O)NC2CC2)cc1 (configuration not stated),inhibition,[1],5% (inactive)
O=C(O)C(NS(=O)(=O)c1cccc2nsnc12)c1ccccc1 (configuration not stated),inhibition,[1],13.3% (inactive)
O=C(CNC(=O)c1cccnc1)N/N=C/c1cc(Br)c(O)c(Br)c1,inhibition,[1],52.6% (active)
O=C(Nc1nccs1)C1CCCN1S(=O)(=O)c1cccc2cccnc12 (configuration not stated),inhibition,[1],56.5% (active)
CC1CCN(C(=O)c2ccc(S(=O)(=O)Cc3cc(F)ccc3F)c([N+](=O)[O-])c2)CC1,inhibition,[1],4.1% (inactive)
CCOC(=O)c1cccc(NC(=O)CCc2nnc3ccc(N4CCOCC4)nn23)c1,inhibition,[1],10.4% (inactive)
O=C1/C(=C/c2ccc(F)cc2)SC(=S)N1CCCC(=O)N1CCCCC1CCO (configuration not stated),inhibition,[1],42.6% (inactive)
CC(=O)Nc1ccc(S(=O)(=O)N2CCC(C(=O)NC3CC3)CC2)cc1,inhibition,[1],14.9% (inactive)
CCC(C(=O)NC1CCCC1)N(C(=O)Cn1nnc(-c2ccc(C)o2)n1)c1ccc(OC)c(OC)c1 (configuration not stated),inhibition,[1],13% (inactive)
Nc1nc(SCC(=O)Nc2ccc(Cl)cc2C(F)(F)F)n[nH]1,inhibition,[1],2.5% (inactive)
CCN(C(=O)CSc1nnc(-c2ccncc2)o1)c1ccccc1,inhibition,[1],11% (inactive)
COCC(=O)Nc1c(C(=O)N2CCCC2)oc2ccccc12,inhibition,[1],1% (inactive)
Cc1cc(C(=O)N2CCN(c3ccccn3)CC2)c(C)o1,inhibition,[1],-2.1% (inactive)
COc1cccc(OC)c1C(=O)Nc1c(C(=O)N2CCN(c3ccccn3)CC2)oc2ccccc12,inhibition,[1],52.1% (active)
CCOc1ccc(CN2CCN(Cc3ccc4cc(F)ccc4n3)CC2CCO)cc1 (configuration not stated),inhibition,[1],6.4% (inactive)
Cc1cccc(C(=O)OCC(=O)Nc2ccc(F)cc2)c1,inhibition,[1],8% (inactive)
Cc1cc(C)nc(-n2ncc3c2CC(c2ccc(C(C)C)cc2)CC3=O)n1 (configuration not stated),inhibition,[1],1.9% (inactive)
NC(=S)Nc1c(Cl)cccc1Cl,inhibition,[1],24.6% (inactive)
CSCCNC(=O)c1ccc2nc(Cc3ccccc3F)oc2c1,inhibition,"recombinant VHR phosphatase, pNPP absorbance; at 13.3 µM; stronger effect = higher value",63.9% (inactive)
same,inhibition,"recombinant VHR phosphatase, pNPP absorbance; measured here: average of confirmation repeats; at 13.3 µM; stronger effect = higher value",2.8%
Cc1ccc(NC2CCCN(C(=O)CCc3cn[nH]c3)C2)cc1C (configuration not stated),inhibition,[1],-2.7% (inactive)
CCOc1cc(/C=N/O)ccc1OCc1ccccc1F,inhibition,[1],-4.1% (inactive)
CCOc1cc(/C=N/NC(=O)OC)ccc1OCCSc1ccc(Cl)cc1,inhibition,[1],-3.8% (inactive)
CC(=O)c1nn(-c2cccc(C(F)(F)F)c2)c(=O)[nH]c1=O,inhibition,[1],-9.5% (inactive)
CN(CCO)c1ccc(/C=N/Nc2nncc3ccccc23)cc1,inhibition,[1],18.2% (inactive)
O=C(Nc1ccc(OCC(=O)N2CCOCC2)cc1)c1cc(F)c(F)cc1Cl,inhibition,[1],25.5% (inactive)
O=C1COc2ccc(S(=O)(=O)Nc3ccc(OC(F)(F)F)cc3)cc2N1,inhibition,[1],-1.9% (inactive)
Cc1ccc(-c2nc(SCC(=O)Nc3ccccc3OC(F)F)c3c(C)c(C(=O)O)sc3n2)cc1,inhibition,[1],113% (active)
COc1ccccc1NC(=O)CSc1nc2sc3c(c2c(=O)n1-c1ccccc1)CCN(C)C3,inhibition,[1],9.1% (inactive)
Cc1ccc(C)c(SCc2nc3sc(C(=O)O)c(C)c3c(=O)[nH]2)c1,inhibition,[1],7.2% (inactive)
Cc1ccc(NC(=S)N(Cc2ccco2)C(C)c2cccs2)cc1 (configuration not stated),inhibition,[1],20.7% (inactive)
CCN1C(=NCCc2cccnc2)N[C@@H](c2ccccc2)[C@H](C(=O)OC)[C@H]1C,inhibition,[1],36% (inactive)
O=C(NCc1ccco1)C1CCCN(S(=O)(=O)c2cccc3nonc23)C1 (configuration not stated),inhibition,[1],3.6% (inactive)
O=C(O)CC(CC(=O)N1CCOCC1)c1ccccc1 (configuration not stated),inhibition,[1],-12.8% (inactive)
COc1ccc(S(=O)(=O)N(CC(=O)NCc2ccco2)c2ccc(F)cc2)cc1,inhibition,[1],-4.2% (inactive)
Cc1c(CC(=O)NCCCCCC(=O)O)c(=O)oc2cc3occ(-c4ccccc4)c3cc12,inhibition,[1],-11% (inactive)
COc1cccc(NC(=S)NCCCN2CCOCC2)c1,inhibition,[1],16.2% (inactive)
CCOc1cc(C)ccc1OCc1nnc(SCC(=O)Nc2cccc(C(=O)O)c2)n1-c1ccccc1,inhibition,[1],-8.4% (inactive)
Cc1ccccc1NC(=O)CN1C(=O)N/C(=C\c2cccn2-c2cccc(C(=O)O)c2)C1=O,inhibition,[1],35.6% (inactive)
CSc1ccccc1-c1nnc(-c2ccc(Cl)cc2)o1,inhibition,[1],25.3% (inactive)
CCc1ccc(N2CC(C(=O)NC3=NCCS3)CC2=O)cc1 (configuration not stated),inhibition,[1],54.4% (active)
COc1cc(NC(=S)N2CCCC(C)C2)c(OC)cc1Cl (configuration not stated),inhibition,[1],10.6% (inactive)
CCc1ccccc1NC(=O)c1ccc2c(c1)CCN2S(C)(=O)=O,inhibition,[1],-17.9% (inactive)
O=C(C(NS(=O)(=O)c1cccc2nsnc12)c1ccccc1)N1CCN(c2ccccc2)CC1 (configuration not stated),inhibition,[1],-12.8% (inactive)
CCOc1ncccc1C(=O)N(CC)CC(=O)Nc1ccc(NC(C)=O)cc1,inhibition,[1],1.3% (inactive)
Cn1c(SCC(=O)NC2CCCCC2)nnc1-c1ccc(N)cc1,inhibition,[1],15.8% (inactive)
Cc1nc(C)c(-c2nnc(-c3cccc(S(=O)(=O)N(C)C)c3)o2)cc1C(=O)NN,inhibition,[1],1% (inactive)
COc1ccc(OC)c(CNC(=O)Cn2nc(C)c3c(C)n(-c4ccc(C)cc4)nc3c2=O)c1,inhibition,[1],-9% (inactive)
Cc1ccc(-n2[nH]c(C)c(/C=N/N3C(=O)c4cccc5cccc(c45)C3=O)c2=O)cc1,inhibition,[1],20.9% (inactive)
COc1ccc(NC(=O)Cn2c(-c3ccc(OC)cc3)cn(-c3ccc(C)cc3)c2=O)cc1,inhibition,[1],6.2% (inactive)
O=C(Nc1cc(-c2nc3ncccc3o2)ccc1Cl)c1ccco1,inhibition,[1],24% (inactive)
CC1(C)C2CCC1(CS(=O)(=O)NCCc1c[nH]c3ccccc13)C(=O)C2 (configuration not stated),inhibition,[1],-8.1% (inactive)
CCOc1ccc(NC(=O)CN2CCN(CC(=O)Nc3ccc(OC)cc3)CC2)cc1,inhibition,[1],-3.3% (inactive)
CSc1ncccc1C(=O)OCC(=O)N1CCOCC1,inhibition,[1],39.8% (inactive)
COc1cccc2cc(C(=O)N(C)C)c(=O)oc12,inhibition,[1],18.2% (inactive)
Cc1ccc(NC(=O)c2nc[nH]c2C(=O)N[C@@H](CCCCNC(=O)OC(C)(C)C)C(=O)OC(C)(C)C)cc1,inhibition,[1],-0.7% (inactive)
CC(=O)c1ccc(S(=O)(=O)NCc2nnnn2-c2ccccc2)cc1,inhibition,[1],-9.1% (inactive)
C=CCN1C(=NC(=O)COc2ccccc2)SC2CS(=O)(=O)CC21 (configuration not stated),inhibition,[1],19% (inactive)
COCCN(C(=S)Nc1cccc(Cl)c1C)C(C)c1ccco1 (configuration not stated),inhibition,[1],19.1% (inactive)
CS(=O)(=O)C1=NN2C(=N)/C(=C\c3ccc(OCCOc4ccccc4)cc3)C(=O)N=C2S1,inhibition,[1],26.8% (inactive)
Cc1cc(C)c(S(=O)(=O)c2ccc(F)cc2C)c(=O)[nH]1,inhibition,[1],-16.2% (inactive)
CCn1nnnc1SCC(=O)Nc1ccc(N(C)C)cc1,inhibition,[1],54.4% (active)
COC(=O)CN1C(=O)[C@H]2[C@@H](/C=C/c3ccccc3)N3C(=O)CN(Cc4ccccc4)C(=O)[C@@]3(Cc3ccccc3)[C@H]2C1=O,inhibition,[1],13.4% (inactive)
O=[N+]([O-])c1cc([N+](=O)[O-])c(Oc2cc(F)cc(F)c2F)cc1NN1CCCCC1,inhibition,[1],16.6% (inactive)
CC(=O)c1cccc(NC(=O)C2CCCN2S(=O)(=O)c2cccc3nsnc23)c1 (configuration not stated),inhibition,[1],54.2% (active)
COc1ccc(CCNS(=O)(=O)c2ccc(F)cc2)cc1OC,inhibition,[1],2.8% (inactive)
CCOC(=O)c1c(N)sc(C(C)=O)c1C,inhibition,[1],17.4% (inactive)
Cc1c(CCC(=O)O)c(=O)oc2c(C)c(OCc3ccccc3Cl)ccc12,inhibition,[1],57.3% (active)
CCc1ccc(NC(=O)CN2CCC(C(=O)c3ccc(OC)cc3)CC2)cc1,inhibition,[1],52% (active)
O=C(c1ccc(Cl)cc1)n1cnc2ccccc21,inhibition,[1],4.1% (inactive)
CCc1ccc(CNC(=O)C2CCN(c3nnc(C)c4c(C)n(-c5ccc(C)cc5)nc34)CC2)cc1,inhibition,[1],-20.3% (inactive)
CSc1ncccc1C(=O)OCc1ccc(Br)cc1,inhibition,[1],58.3% (active)
CC(C)=CCCC1(C)C=Cc2c(ccc3c2[nH]c2cc(O)c(C)cc23)O1 (configuration not stated),inhibition,[1],16.5% (inactive)
Cc1noc(C)c1CCC(=O)N1CCCC(CO)(Cc2ccccc2)C1 (configuration not stated),inhibition,[1],5.7% (inactive)
Cc1cc(C)c(C#N)c(Nc2cccc(Br)c2)n1,inhibition,[1],0.3% (inactive)
CCCn1cc(S(=O)(=O)c2ccc(C)cc2)c(=O)c2cc(OCC)ccc21,inhibition,[1],-25.6% (inactive)
COC(=O)c1c(NC(=O)COc2ccc(Cl)cc2Cl)sc2c1CC(C)(C)NC2(C)C,inhibition,[1],7.7% (inactive)
CN(CC(=O)NCc1ccc(Cl)cc1)S(=O)(=O)c1cccs1,inhibition,[1],21.4% (inactive)
CCc1ccc(N2CC(C(=O)N3CCCCCC3)CC2=O)cc1 (configuration not stated),inhibition,[1],30.7% (inactive)
Cc1cc(OC(=O)c2ccc(OC(C)C)cc2)c([N+](=O)[O-])c(=O)[nH]1,inhibition,[1],-18% (inactive)
COc1ccc(OC)c(C(O)c2nc3ccccc3n2C)c1 (configuration not stated),inhibition,[1],57% (active)

# — PubChem BioAssay AID1654 (Sanford-Burnham Center for Chemical Genomics, 2009)
